The values below come from PubChem BioAssay (NCI).

About 83,000 compounds went through this panel and 20% of them were active in at least one assay; those are over-represented in the sample as a whole.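 How to read the values: 0–100, growth inhibition (40 = 60% inhibited); 0, no net growth; -100 to 0, cell death (-40 = 40% of starting cells died; -100 = all dead).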 Values without a mark were called inactive. Active and inactive are the calls of the source. The calls were made as follows: active = growth percent below 10; inactive = the rest.

What all share (assay): NCI-60 one-dose screen, 48 h (100 = growth as untreated, 0 = no growth, -100 = all killed)
What all share (conditions): 10 µM

The subject of experiment [1] is DU-145 prostate.
Experiment [2] concerns K-562 leukemia.
Experiment [3] concerns MDA-MB-231 breast.
The subject of experiment [4] is RXF 393 renal.
Experiment [5] concerns SF-268 CNS.
The test system of experiment [6] is SF-295 CNS.
Experiment [7] has as its system SF-539 CNS.
Experiment [8] has as its system UACC-257 melanoma.
The test system of experiment [9] is M14 melanoma.
Experiment [10] deals with HCT-15 colon.
Experiment [11] relates to HT29 colon.
The subject of experiment [12] is SNB-75 CNS.
The test system of experiment [13] is SNB-19 CNS.
Experiment [14] relates to U251 CNS.
Experiment [15] has as its system PC-3 prostate.
Experiment [16] has as its system SK-MEL-5 melanoma.
Experiment [17] relates to UACC-62 melanoma.
Experiment [18] has as its system LOX IMVI melanoma.
Experiment [19] deals with SK-MEL-28 melanoma.
Experiment [20] has as its system MALME-3M melanoma.

Consider `OCCn1cccn1`, for which the growth in [1] is 104%; in [2], 101%; in experiment [3], 103%; in experiment [4] it was 93.8%; in experiment [5] it was 100%; in [6] it was 108%. Moreover, the growth in experiment [7] was 98.3%; in experiment [8], 136%; in [9] it was 112%; in experiment [10], 98.6%; in experiment [11], 104%; in [12], 109%. Further, the growth in [13] is 113%; in experiment [14] it was 101%; in [15], 100%; in experiment [16], 99%; in experiment [17], 114%; in [18] it was 96.3%. Moreover, the growth in experiment [19] was 117%.
Consider `CCn1c(CSc2nc3ccccc3c(=O)n2CCc2ccccc2)n[nH]c1=S`, for which the growth is 113% in experiment [1]; 71.6% in experiment [2]; 97.2% in [20]; 82.8% in experiment [3]; 85.2% in experiment [4]; 98.4% in [5]. Also, the growth was 99.8% in experiment [7]; 88.5% in experiment [8]; 88.8% in [9]; 88.2% in experiment [11]; 107% in experiment [12]; 106% in experiment [13]. The growth in experiment [15] was 83.9%; in experiment [16], 82.4%; in experiment [17] it was 85.2%; in [19], 106%.
On to `COc1ccc(C2CC(c3cccs3)=NN2c2ccc(S(N)(=O)=O)cc2)cc1` (stereo unspecified), for which the growth in experiment [1] was 102%; in experiment [2], 67.6%; in experiment [3] it was 91.9%; in [4] it was 93.6%; in experiment [5], 97.6%; in experiment [6] it was 95.8%. Besides, the growth in experiment [7] was 104%; in [8], 30.5%; in experiment [9] it was 78.4%; in [10], 84.3%; in experiment [11], 86.8%; in experiment [12] it was 70.7%. For the same molecule, the growth was 77.4% in experiment [13]; 78% in [14]; 49.9% in experiment [15]; 60.8% in experiment [16]; 42.8% in experiment [17]; 102% in experiment [18]. Also, the growth in [19] is 63.2%.
On to `C=CCNCCN1C(=O)c2ccc3c4c(ccc(c24)C1=O)C(=O)N(CCNCC=C)C3=O`, for which the growth in [1] was -87.7% (active); in experiment [2], 1.43% (active); in experiment [3], 5.12% (active); in experiment [4], -74.3% (active); in experiment [5], -17.5% (active); in [6], -73.1% (active). Besides, the growth is -90.6% (active) in experiment [7]; -90.3% (active) in experiment [8]; -84.3% (active) in experiment [9]; -67.4% (active) in [10]; -44.9% (active) in experiment [11]; -37.9% (active) in [12]. For the same molecule, the growth is -88.1% (active) in [13]; -89.4% (active) in experiment [14]; -7.8% (active) in experiment [15]; -95.4% (active) in experiment [16]; -74.9% (active) in [17]; -78.8% (active) in experiment [18]. Also, the growth in experiment [19] is -57% (active).
Consider `Cc1c2c(nn1C(=O)c1nn(-c3ccc(Cl)cc3)cc1O)-c1ccccc1CC2`, for which the growth in [1] was 24.1%; in [2], -11.5% (active); in [3] it was 38.1%; in experiment [4] it was 31.8%; in experiment [5] it was 33.9%; in experiment [6] it was -15.1% (active). Also, the growth in experiment [7] is 9.85% (active); in [8], -1.88% (active); in experiment [9] it was 27.2%; in experiment [10] it was 25.1%; in experiment [11], 30%; in experiment [12], 46.7%. The growth was 34.3% in experiment [13]; 22.3% in [14]; 24.3% in experiment [16]; -6.22% (active) in [17]; 17.5% in experiment [18]; 54.7% in experiment [19].
On to `Cc1ccc(C2=NN(c3ccc(S(C)(=O)=O)cc3)C(=O)CC2)cc1`, for which the growth was 6.77% (active) in experiment [1]; 11.7% in experiment [2]; 45.5% in experiment [20]; 47.8% in [3]; 15.4% in experiment [4]; 55.2% in experiment [5]. Also, the growth is -7.93% (active) in experiment [7]; 50.7% in experiment [8]; 10.2% in experiment [9]; 11.1% in [11]; 8.1% (active) in experiment [12]; 55% in [13]. For the same molecule, the growth in experiment [15] is 29.3%; in [16] it was 13.9%; in experiment [18] it was 33.7%; in [19], 51.4%.
With `COc1ccc(-c2nc(-c3nc4ccc(C)cc4[nH]3)cc3c2[nH]c2ccccc23)cc1`, the growth in [1] was 41.4%; in experiment [2], 17%; in experiment [3], 15.8%; in experiment [4], 27.9%; in experiment [5], 50.3%; in experiment [6] it was 25.5%. Besides, the growth in [7] was 50.2%; in [8], 69.6%; in [9] it was 31.5%; in experiment [10] it was 29.7%; in experiment [11], 30%; in [13], 84.1%. Besides, the growth is 34.8% in [14]; 43.8% in experiment [15]; 35.6% in experiment [16]; 21% in experiment [17]; 25.8% in [18]; 71.7% in [19].
Take `COc1nc2c(c(=O)n1C)CN(c1ccccc1)C(=O)C(C)N2` (stereo unspecified): the growth in experiment [1] was 114%; in [2], 101%; in experiment [3], 98.3%; in experiment [4], 95.2%; in experiment [5], 97.1%; in experiment [6] it was 105%. The growth is 96.1% in experiment [7]; 93.5% in experiment [8]; 95.3% in experiment [9]; 101% in experiment [10]; 99.9% in experiment [11]; 77.4% in [12]. For the same molecule, the growth was 96.7% in experiment [13]; 99% in [14]; 104% in [16]; 91.7% in experiment [17]; 91.6% in experiment [18]; 113% in [19].
In the case of `NS(=O)(=O)c1ccc(N2N=C(c3ccccc3)CCC2=O)cc1`, the growth was 182% in experiment [1]; 85.1% in experiment [2]; 112% in experiment [3]; 110% in experiment [4]; 176% in [5]; 99% in experiment [6]. Further, the growth in [7] was 102%; in experiment [8], 96.5%; in experiment [9], 100%; in experiment [10], 109%; in experiment [11], 98.6%; in experiment [12], 108%. In addition, the growth is 94.7% in experiment [13]; 105% in experiment [15]; 105% in [16]; 106% in experiment [17]; 108% in experiment [18]; 120% in experiment [19].
